Experimental findings from PubChem BioAssay are described below.

Molecules are shown by their SMILES. “And” between values parts separate entries of the source, which are not always exact repeats. Equal entries are not always repeated. Where a structure was tested more than once in an assay, its records may differ in their call. The source made the active and inactive calls. Unless noted, the rule behind the calls is not given here.

Test [1] can be described thus: kinase inhibitors against Plasmodium liver-stage infection, cell-based, known kinase inhibitor set, luminescence, hepatoma host viability (AID 624392).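 Note: infected cells incubated roughly two days before readout.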 Particulars: Plasmodium liver stage in hepatoma cells, luciferase luminescence, concentration not given here; liver cell % of control: measured here: host liver cell viability; parasite % of control: stronger effect = lower value.

Test [2] in a line: modulators of glucocorticoid suppression of NF-kB, cell-based, luciferase, IL-1B stimulus, dexamethasone (AID 624486).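 For percent of negative control (+Dex): 100% = mean signal of vehicle control wells on the plate.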 The following applies: NF-kB luciferase reporter, IL-1B + dexamethasone, luminescence; percent of negative control (+Dex): actives lie on both sides, concentration not given here; z-score: measured here: IL-1B alone, no Dex. In general terms: In a reporter assay the amount or activity of a reporter protein is the signal.

Test [3] is described as follows: kinase inhibitors altering Pseudomonas killing of worms, whole organism (AID 651566).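 Note: tested at 14 µM; sign flipped so higher z means a lower ratio.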 The following applies: C. elegans killed by P. aeruginosa, survival ratio.
A short description of test [4]: activators of macrophage pro-inflammatory response, cell-based, murine, luminescence (AID 652131). Particulars: murine macrophage pro-inflammatory reporter, stronger effect = higher value.
Test [5] addresses Cellular tumor antigen p53 (Homo sapiens) (UniProt P04637). Nature of the test: kinase inhibitors altering GFP-p53 stability in HPV16-positive cells, imaging, known kinase inhibitor set, EGFP/DsRed ratio (AID 1053116).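 Note: cells exposed to compounds for 24 h at 37 °C before reading.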 Particulars: stronger effect = higher value; EGFP object count: measured here: GFP-p53 positive objects count.
The nature of test [6]: IRF3 reporter activation in THP-1 macrophages, cell-based, PMA-stimulated THP-1, luminescence (AID 1053176). The following applies: PMA-differentiated THP-1, IRF3 reporter luminescence; stronger effect = higher value.
A short description of test [7]: survival rescue of mitochondrial mutant cells in low glucose, primary screen, MELAS cybrids, Rieske KO mouse fibroblasts, CellTiter-Glo (AID 1508586;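 active = mean z-score across replicates of 1.96 or higher in either the MELAS or the Rieske mutant cell line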;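 note: z relative to plate mean and SD of compound and empty wells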). (In general: ATP-based viability assays read luminescence as a measure of living cells.)
Setting [8] is: MELAS cybrid survival, CellTiter-Glo 48 h, stronger effect = higher value.
[9] abbreviates: Rieske KO mouse fibroblast survival, CellTiter-Glo 72 h.

Cellular tumor antigen p53 (Homo sapiens), sequence (P04637 whole entry, looked up): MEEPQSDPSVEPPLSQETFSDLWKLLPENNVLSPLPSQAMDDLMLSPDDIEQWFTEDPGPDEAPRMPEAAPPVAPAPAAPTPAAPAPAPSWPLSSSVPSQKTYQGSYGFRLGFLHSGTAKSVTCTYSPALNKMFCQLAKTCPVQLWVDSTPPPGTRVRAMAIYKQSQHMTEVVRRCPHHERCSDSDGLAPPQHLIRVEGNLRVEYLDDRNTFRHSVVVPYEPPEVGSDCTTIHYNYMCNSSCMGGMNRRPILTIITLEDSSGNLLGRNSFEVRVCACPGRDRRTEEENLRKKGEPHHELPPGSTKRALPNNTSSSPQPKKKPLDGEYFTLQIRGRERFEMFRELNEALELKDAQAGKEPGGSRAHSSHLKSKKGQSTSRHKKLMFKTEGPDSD

Regarding `COc1cc(Nc2ncc3c(C)nc(-c4cccc(Oc5ccccc5)c4)n3n2)cc(OC)c1OC`, in test [1], the liver cell % of control turned out to be 92.5%. Besides, the parasite % of control in test [1] was 147% (inactive). The percent of negative control (+Dex) in test [2] is 77% (inactive). For the same compound, the z-score in test [2] is -1.34; in test [3], 0.075 (inactive); in test [4], -0.606 (inactive); in test [7] (setting [8]) it was 0.38 (inactive); in test [7] (setting [9]), 0.0156. The EGFP object count in test [5] turned out to be 8.5. In addition, the EGFP/DsRed ratio in test [5] was 0.0854 (inactive). In test [6], the fraction signal was 0 (inactive).

`COc1cc2ncn(-c3cc(OCc4ccccc4C(F)(F)F)c(C(C)=O)s3)c2cc1OC` came in with a liver cell % of control in test [1] of 97.8%. Further, in test [1], the parasite % of control was 91.8% (inactive). Also, the percent of negative control (+Dex) in test [2] was 82.5% (inactive). Also, the z-score was -0.63 in test [2]; -0.4 (inactive) in test [3]; -0.463 (inactive) in test [4]; -0.657 (inactive) in test [7] (setting [8]); 0.0101 in test [7] (setting [9]). Also, in test [5], the EGFP object count stood at 5. In addition, in test [5], the EGFP/DsRed ratio was 0.118 (inactive). Besides, in test [6], the fraction signal was 0.002 (inactive).

Compound `COc1cc2c(cc1Nc1nc(Nc3ccsc3C(N)=O)c3cc[nH]c3n1)N(C(=O)CN(C)C)CCC2(C)C` registered a liver cell % of control in test [1] of 67.7%. For the same compound, in test [1], the parasite % of control is 290% (inactive). In addition, the percent of negative control (+Dex) in test [2] is 91% (inactive). The z-score is -0.245 in test [2]; 0.455 (inactive) in test [3]; 2.78 (inactive) in test [4]; 0.737 in test [7] (setting [8]); 2.24 in test [7] (setting [9]). Also, in test [5], the EGFP object count stood at 3.5. Moreover, the EGFP/DsRed ratio in test [5] is 0.0546 (inactive). For the same compound, the fraction signal in test [6] was 0.001 (inactive).

For the compound `CN1CCC(C(=O)Nc2n[nH]c3nc(-c4ccc(O)cc4)c(Br)cc23)CC1`, the liver cell % of control in test [1] is 51.2% and 53.8%. The parasite % of control in test [1] is 292% (inactive) and 294% (inactive). Besides, the percent of negative control (+Dex) in test [2] was 108% (inactive) and 100% (inactive). Also, the z-score is -0.82 and -0.48 in test [2]; 0.21 (inactive) and -0.175 (inactive) in test [3]; -0.483 (inactive) and -0.641 (inactive) in test [4]; -0.719 (inactive) and 2.2 (active) in test [7] (setting [8]); -0.17 and -0.0758 in test [7] (setting [9]). Further, in test [5], the EGFP object count is 2.5 and 3. In addition, the EGFP/DsRed ratio in test [5] was 0.0956 (inactive) and 0.0438 (inactive). Moreover, the fraction signal in test [6] was 0.0155 (inactive) and 0.0035 (inactive).

Compound `O=C1NC(=O)C(c2ccccc2Cl)=C1Nc1cccc(O)c1` gave a liver cell % of control in test [1] of 91.7%. Further, in test [1], the parasite % of control was 148% (inactive). For the same compound, in test [2], the percent of negative control (+Dex) was 88% (inactive). The z-score in test [2] is -0.19; in test [3], -0.34 (inactive); in test [4], 0.132 (inactive); in test [7] (setting [8]) it was -0.289 (inactive); in test [7] (setting [9]), -0.424. Further, the EGFP object count in test [5] is 5.5. Moreover, the EGFP/DsRed ratio in test [5] is 0.0989 (inactive). Besides, the fraction signal in test [6] was -0.003 (inactive).

The compound `COc1cccc(-n2ncc3c(N/N=C/c4ccc(C(=O)NCCN(C)C)cc4)ncnc32)c1` displayed a liver cell % of control in test [1] of 77.1%. Besides, in test [1], the parasite % of control was 68.4% (inactive). The percent of negative control (+Dex) in test [2] was 104% (inactive). For the same compound, the z-score is 0.67 in test [2]; -0.295 (inactive) in test [3]; 0.961 (inactive) in test [4]; -0.557 (inactive) in test [7] (setting [8]); 0.745 in test [7] (setting [9]). Moreover, in test [5], the EGFP object count is 7. Also, the EGFP/DsRed ratio in test [5] was 0.117 (inactive). Also, the fraction signal in test [6] is -0.0045 (inactive).

As to `O=C(O[C@H]1CN[C@H](C#Cc2cc3ncnc(Nc4ccc(OCc5cccc(F)c5)c(Cl)c4)c3s2)C1)N1CCOCC1`, in test [1], the liver cell % of control was 89.4%. Besides, the parasite % of control in test [1] is 117% (inactive). In addition, the percent of negative control (+Dex) in test [2] is 74.5% (inactive). For the same compound, the z-score in test [2] is -1.65; in test [3], 0.44 (inactive); in test [4], -0.505 (inactive); in test [7] (setting [8]), -0.421 (inactive); in test [7] (setting [9]) it was -0.498. In addition, the EGFP object count in test [5] worked out at 4.5. Further, in test [5], the EGFP/DsRed ratio was 0.0369 (inactive). For the same compound, in test [6], the fraction signal was -0.0095 (inactive).

`Cc1ccc2c(-c3ccnc(Nc4ccccc4)n3)c(-c3ccc(F)cc3)nn2n1` came in with a liver cell % of control in test [1] of 152%. Also, in test [1], the parasite % of control was 12.5% (active). Also, the percent of negative control (+Dex) in test [2] was 81% (inactive). Also, the z-score was -1.78 in test [2]; 0.225 (inactive) in test [3]; -0.658 (inactive) in test [4]; 0.41 (inactive) in test [7] (setting [8]); -0.16 in test [7] (setting [9]). The EGFP object count in test [5] is 6. The EGFP/DsRed ratio in test [5] is 0.152 (inactive). In test [6], the fraction signal is -0.0025 (inactive).

In test [1], `Fc1ccc(-c2ncn(CCCN3CCOCC3)c2-c2ccncc2)cc1` showed a liver cell % of control of 110%. The parasite % of control in test [1] was 145% (inactive). The percent of negative control (+Dex) in test [2] was 98.5% (inactive). Further, the z-score in test [2] was 1.32; in test [3], 0.18 (inactive); in test [4] it was -0.092 (inactive); in test [7] (setting [8]) it was -1.02 (inactive); in test [7] (setting [9]), 0.219. Also, the EGFP object count in test [5] was determined as 4. Further, the EGFP/DsRed ratio in test [5] is 0.0405 (inactive). For the same compound, in test [6], the fraction signal is -0.0075 (inactive).

Regarding `Cc1cc(O)cc(C)c1/C=C/c1cncc(C(=O)OC(C)(C)C)c1`, the liver cell % of control in test [1] is 60.8%. The parasite % of control in test [1] was 116% (inactive). Further, in test [2], the percent of negative control (+Dex) is 100% (inactive). Besides, the z-score in test [2] was 0.33; in test [3], 0.75 (inactive); in test [4] it was -0.067 (inactive); in test [7] (setting [8]), 0.119 (inactive); in test [7] (setting [9]), -0.153. In addition, the EGFP object count in test [5] is 34.5. The EGFP/DsRed ratio in test [5] is 0.559 (inactive). Moreover, the fraction signal in test [6] is 0.0035 (inactive).

In test [1], `CCOc1ccc2c(-c3ccnc(Nc4cc(OC)cc(C(F)(F)F)c4)n3)cnn2n1` yielded a liver cell % of control of 65.9%. The parasite % of control in test [1] is 254% (inactive). In addition, in test [2], the percent of negative control (+Dex) was 86.5% (inactive). Besides, the z-score was 1.62 in test [2]; -0.445 (inactive) in test [3]; 0.258 (inactive) in test [4]; 0.655 (inactive) in test [7] (setting [8]); -0.17 in test [7] (setting [9]). The EGFP object count in test [5] worked out at 6. In addition, the EGFP/DsRed ratio in test [5] is 0.102 (inactive). Besides, the fraction signal in test [6] was -0.001 (inactive).

`OCCCNc1nccc(-c2c(-c3ccc(F)cc3)nn3cc(C(F)(F)F)ccc23)n1` gave a liver cell % of control in test [1] of 124%. Besides, the parasite % of control in test [1] is 77.5% (inactive). Moreover, in test [2], the percent of negative control (+Dex) was 106% (inactive). The z-score is 1.02 in test [2]; 0.765 (inactive) in test [3]; 0.66 (inactive) in test [4]; -0.607 (inactive) in test [7] (setting [8]); 0.0984 in test [7] (setting [9]). Moreover, the EGFP object count in test [5] stood at 2. In test [5], the EGFP/DsRed ratio is 0.0239 (inactive). The fraction signal in test [6] was -0.0065 (inactive).

Take `COc1ccc2cc(-c3c(-c4ccncc4)nc(-c4ccc(S(C)=O)cc4C)n3C)ccc2c1` (centres undefined): the liver cell % of control in test [1] was 94.7%. Moreover, the parasite % of control in test [1] is 66.8% (inactive). Further, the percent of negative control (+Dex) in test [2] was 94% (inactive). In addition, the z-score is 0.56 in test [2]; 0.7 (inactive) in test [3]; 0.465 (inactive) in test [4]; 0.0666 (inactive) in test [7] (setting [8]); -0.0858 in test [7] (setting [9]). The EGFP object count in test [5] is 2.5. Further, the EGFP/DsRed ratio in test [5] is 0.206 (inactive). For the same compound, the fraction signal in test [6] was -0.007 (inactive).

In test [1], `Nc1nc(-c2ccccn2)c(-c2ccc3ncccc3n2)s1` gave a liver cell % of control of 94.7%. Further, the parasite % of control in test [1] was 101% (inactive). Also, the percent of negative control (+Dex) in test [2] was 81.5% (inactive). Further, the z-score in test [2] is -0.74; in test [3], 0.265 (inactive); in test [4], 4.39 (inactive); in test [7] (setting [8]) it was -0.0333 (inactive); in test [7] (setting [9]), -0.22. In addition, the EGFP object count in test [5] was found to be 4. In addition, in test [5], the EGFP/DsRed ratio is 0.114 (inactive). The fraction signal in test [6] is -0.01 (inactive).
